# Results from PubChem BioAssay (NCI).
# The panel holds about 83,000 compounds, 20% with a hit somewhere; the sample as a whole holds those more often.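 A percent growth of 40 corresponds to 60% growth inhibition; 0 means no net growth; -100 means all cells died. Active threshold: below 10.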 Unmarked numbers belong to inactive results. The source made the active and inactive calls.
# Tested on: HL-60(TB) leukemia
# Assay: NCI-60 one-dose screen, 48 h (100 = growth as untreated, 0 = no growth, -100 = all killed)
# Conditions: 10 µM unless noted
row,SMILES,growth
1,COc1ccc(C2c3ccccc3NC(=O)N2C2CCN(C)CC2)c(OC)c1 (stereo not given),92.7%
2,Cc1ccc(O)c(C(=O)c2ccccc2Cl)c1,112%
3,CCN1C(=O)N(CC)C2C1NC(=S)N2/N=C/c1ccc(OC)cc1 (stereo not given),-12.1% (active)
4,C/C(Cc1ccc(Cl)cc1)=C(\c1ccc(O)cc1)c1ccc(Cl)cc1,95.7%
5,COc1ccc2c(c1)C(=O)c1c-2c(OCCCN(C)C)nc2cc(Br)ccc12,98.4%
6,O=C1/C(=C/c2ccc([N+](=O)[O-])cc2)CN(C(=O)CCN2CCC(=NO)CC2)C/C1=C\c1ccc([N+](=O)[O-])cc1,2.62% (active)
7,CCOc1cc(C(C)(C)C)ccc1C1=N[C@H](c2ccc(Cl)cc2)[C@H](c2ccc(Cl)cc2)N1C(=O)N1CCN(CC#Cc2cccc3c2CN([C@@H]2CCC(=O)NC2=O)C3=O)CC1,-20.9% (active)
8,Cc1ccc(OC2=C(C#N)C(=N)N3C(=NN2)Sc2c(C)ccc(C)c23)cc1,109%
9,O=C(NCCN1CCOCC1)c1cncnc1Nc1ccc2c(ccn2Cc2ccccn2)c1,99.7%
10,CN(C)CCOC(=O)Nc1ccc(Cl)cc1,100%
11,CC(=O)Nc1ccc2c(c1)Cc1c(F)cccc1-2,97.7%
12,CCCc1cc(=O)oc2c3c(c4c(c12)OC(C)(C)CC4)OC(C)[C@H](C)[C@@H]3O (stereo not given in full),109%
13,CCOC(=O)c1c(C)nc(C)c(C(=O)OCC)c1-c1cccnc1,61.1%
14,CCC(c1cccc(O)c1)C(CC)c1cccc(O)c1 (stereo not given),20.7%
15,O=c1[nH]c(=O)n(C2C[C@H](O)[C@@H](CO)O2)cc1C(F)(F)F (stereo not given in full),85.8%
16,O=C(CCCCCCCCC(=O)N/N=C\c1ccccc1O)N/N=C\c1ccccc1O,14.8%
17,CCN(CC)c1ccc2c(c1)OS(=O)(=O)N=C2,101%
18,O=C(/C=C/c1ccc([N+](=O)[O-])cc1)c1cccc(Nc2nc(Nc3ccccc3)nc(Nc3ccccc3)n2)c1,85.1%
19,CCN1C(=O)N(CC)C2C1NN=c1s/c(=C\c3ccc(C(F)(F)F)cc3)c(=O)n12 (stereo not given),-49.2% (active)
20,COc1ccc2c(O)c(/C=C3\N=Nc4ccccc43)oc2c1C[C@H]1CCNC[C@H]1F,14.4%

row,SMILES,growth
1,COc1cc(NC(=O)c2cc3ccccc3cc2O)c(OC)cc1Cl,-29.2% (active)
2,CCOC(=O)/C(C#N)=C(/CC)OCC,95%
3,O=C(Oc1ccccc1)C(Br)C(Br)c1ccccc1 (stereo not given),2.65% (active)
4,O=C(CN1CCOCC1)Nc1ccc2ncnc(Nc3ccc(Oc4cccc(F)c4)c(Cl)c3)c2c1,84.5%
5,COc1ccc(C2=NN(C=O)C(c3ccc(Oc4nc5c(c(=O)n(C)c(=O)n5C)n4C)c(OC)c3)C2)cc1 (stereo not given),90.3%
6,O=C(/C=C/c1cn(-c2ccccc2)nc1-c1ccccc1)OCc1cn(-c2cccc([N+](=O)[O-])c2)nn1,93%
7,CCOC(=O)CNP(=O)(OC[C@@H](Cc1ccccc1)NC(=O)c1cc2ccccc2s1)Oc1ccccc1 (stereo not given in full),79.4%
8,COc1ccc(/C=C/c2nc(NCCCN(C)C)c3ccccc3n2)cc1,88.3%
9,COc1ccc(-c2n/c(=C\c3c(O)[nH]c4ccc(OC)cc34)cc3c2=Nc2ccccc2-3)cc1,81%
10,CN(C)c1ccc(C(=NO)c2ccc(N(C)C)cc2)cc1,25%
11,CN(C)CCOc1ccc(-c2nc3sccn3c2-c2ccnc(S(C)(=O)=O)n2)cc1,97.1%
12,CCc1c2c(nc3ccc(OCc4ccc(B(O)O)cc4)cc13)-c1cc3c(c(=O)n1C2)COC(=O)[C@]3(O)CC,-40.8% (active)
13,N/C(=N\OC(=O)c1ccccc1)C(Cc1ccccc1)C(=O)NOC(=O)c1ccccc1 (stereo not given),-1.14% (active)
14,COc1cc2ncnc(Nc3cccc(Cl)c3F)c2cc1OC(=O)N1CCN(C)C[C@H]1C,102%
15,O=c1c(-c2nc3ccccc3[nH]2)cc2ccccc2n1Cc1cn(Cc2ccccc2Cl)nn1,67.4%
16,CCOc1ccccc1NC(=O)c1cc2ccccc2cc1O,48.8%
17,Cc1ccc(C(=O)c2ccc(CC(=O)N/N=C/c3ccccc3O)n2C)cc1,87%
18,COc1ccc2c(c1)Oc1nc(N)c(C#N)c(N)c1C2Sc1ccc(SC)cc1 (stereo not given),-22.3% (active)
19,N=c1sc(Cc2ccc(Cl)cc2)cn1CC(=O)c1ccc(F)cc1,94.8%
20,Cl.Fc1c[c-]c(-c2ccccn2)c(F)c1.[Pt].c1ccc([PH+](CC[PH+](c2ccccc2)c2ccccc2)c2ccccc2)cc1,-29.2% (active)
